Many of the other results were omitted from the sample, so hits are more common in it than they were.
LmPK inh – qHTS Assay for Inhibitors of Leishmania Mexicana Pyruvate Kinase (LmPK) | AID 1721, 2009 | purified LmPK, Kinase-Glo ATP luminescence, 1 h | 290,000 compounds, 0.37% hits | Potency, µM (highest dose often 57.5 µM), without a hit: top-dose activity change, negative = inhibition, usual class: inhibitors | Q27686; note: potency is the fitted concentration of half-maximal effect; % is set by controls: 0 for no effect and ±100 for the full control effect
Target sequence (Q27686 whole entry, looked up): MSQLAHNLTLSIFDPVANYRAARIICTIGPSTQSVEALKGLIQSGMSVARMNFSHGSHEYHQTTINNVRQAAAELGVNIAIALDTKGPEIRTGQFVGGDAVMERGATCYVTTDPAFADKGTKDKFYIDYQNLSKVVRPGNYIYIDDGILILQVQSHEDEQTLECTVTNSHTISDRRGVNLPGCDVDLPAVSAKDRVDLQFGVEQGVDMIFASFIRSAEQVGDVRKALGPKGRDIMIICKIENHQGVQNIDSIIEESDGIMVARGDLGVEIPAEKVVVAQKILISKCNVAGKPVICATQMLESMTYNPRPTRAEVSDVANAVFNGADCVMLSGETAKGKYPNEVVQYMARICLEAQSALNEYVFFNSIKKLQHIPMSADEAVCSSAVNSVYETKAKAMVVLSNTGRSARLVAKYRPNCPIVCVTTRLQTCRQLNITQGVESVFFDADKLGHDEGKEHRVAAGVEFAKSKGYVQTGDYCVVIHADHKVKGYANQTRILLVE
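Pyruvate kinase activity monitored as ATP production (luciferase luminescence). Conditions: 0.1 nM enzyme, 0.5 mM PEP, 0.1 mM ADP, 1 h, RT; normalized against uninhibited and no-enzyme wells.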
FBPA Giardia inh – qHTS Assay for Inhibitors of Fructose-1,6-bisphosphate Aldolase from Giardia Lamblia; AID 2451, 2010; purified Giardia FBPA; A8B2U2; Potency, µM (top dose mostly 59.6 µM), for the others: top-dose activity, negative = inhibition, usual class: inhibitors; 290,000 compounds, 0.71% hits; note: potency is the fitted concentration of half-maximal effect; % is set by controls: 0 for no effect and ±100 for the full control effect; nearly all actives have a fitted effect of over 55% in size
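40 nM FBPA preincubated 10 min at RT with compound (up to 57.5 uM final), then substrate plus GAPDH/TPI/NAD/arsenate coupling and diaphorase/resazurin added. Fluorescence read after 20 min at RT, 525/598 nm.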
Tb PYK inh – qHTS of Trypanosoma Brucei Inhibitors | pyruvate kinase (Trypanosoma brucei), Q57TT1 | TbPYK enzyme, Kinase-Glo Plus ATP luminescence, 45 min | Potency, µM (highest dose often 76.8 µM), inactives show at the top dose activity, negative = inhibition, hits mostly inhibitors | 410,000 compounds, 0.12% hits | AID 624173, 2012; note: potency is the fitted concentration of half-maximal effect; % is set by controls: 0 for no effect and ±100 for the full control effect; nearly all actives have a fitted effect of over 50% in size
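Activity of T. brucei pyruvate kinase was followed by Kinase-Glo Plus luminescence after the enzyme reacted 45 min at room temperature with 130 uM ADP (final) and substrate. Test compounds were added before ADP at multiple concentrations.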
Shiga toxin inh – A qHTS for Small Molecule Inhibitors of Shiga Toxin; Vero cells, Shiga toxin protein synthesis inhibition reporter; inhibition, % at 38.7 µM; 290,000 compounds, 9.2% hits; AID 2315, 2010; in the data active = inhibition mostly above about 28%, no sharp cut-off; inactive = mostly below about 43%; note: 0% is about no effect
RE007 growth inh – qHTS Assay for Inhibitors of the HIV-1 protein Vpr. S. pombe RE007 Vpr strain, BacTiter-Glo ATP luminescence, 24 h. Potency, µM (titrated, usually from 92.2 µM), for the others: top-dose activity change, negative = less growth, most hits filed as inhibitors. 360,000 compounds, 0.21% hits. AID 651644, 2012; active = well fitted falling curve with a large enough effect; inconclusive = small, poorly fitted or top-dose-only effect; inactive = no such curve, though single readings can be large or run the other way; note: potency is the fitted concentration of half-maximal effect; % is set by controls: 0 for no effect and ±100 for the full control effect; nearly all actives have a fitted effect of over 50% in size
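Fission yeast RE007 carrying one integrated HIV-1 vpr copy, seeded at OD 0.01 in PMG+AL medium with 23 nL pinned compound. Grown 24 h at 30 degrees; viability read by BacTiter-Glo luminescence after 5 min.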
CHX counter – Cycloheximide Counterscreen for Small Molecule Inhibitors of Shiga Toxin | max response, % | AID 2314, 2010 | 300,000 compounds, 12% hits | cell reporter, cycloheximide protein synthesis inhibition counterscreen; in the data active = max response mostly above about 13%, no sharp cut-off; inactive = mostly below about 14%; note: read at 38.3 µM for the half of the compounds with a filed dose; 0% is about no effect
The depositor's hits bear a star; u = inconclusive; x = no result shown; [ ] = remark or other dose. Unless noted, calls come from the whole dose curve; as a rule, active = well fitted curve in the direction sought with a large enough effect; inconclusive = small, poorly fitted or top-dose-only effect, or another doubt; inactive = no such curve, though single readings can be large; an effect the other way counts as inactive or inconclusive.

SMILES | LmPK inh | FBPA Giardia inh | Tb PYK inh | Shiga toxin inh | RE007 growth inh | CHX counter
COc1ccc(C(=O)C[n+]2ccc3ccccc3c2C)cc1 | 0.2% | -10.2% | 3.7% | 94.5* | -6.3% | 44.6*
COCCNC(=O)CSc1nc(-c2ccc(C)cc2)nc2c1c(=O)n(C)c(=O)n2C | x | x | 2.8% | x | x | x
NC(N)=NCCC[C@H](N)C(=O)NCC(=O)N[C@@H](CC(=O)O)C(=O)N[C@@H](CO)C(=O)O | x | -0.7% | x | -3.9 | x | -12.0
Cc1ccc(-c2nn(Cc3ccccc3)cc2C=O)cc1 | -3.5% | 6.0% | -7.2% | 54.6* | 64.8% | 85.4*
CC(C)CC(C(=O)NC(C)(C)C)N(Cc1cccs1)C(=O)c1snc(C(N)=O)c1N (centres undefined) | 7.7% | -5.1% | 1.6% | 47.0* | -8.3% | 49.1*
CCc1ccc(NC(=O)c2ccc(F)c(S(=O)(=O)N(CC)c3ccccc3)c2)cc1 | 3.7% | 1.2% | -9.2% | 1.6 | 0.8% | 14.5*
Cn1cccc1/C=N/NC(=O)CSc1nc2ccccc2[nH]1 | 0.2% | -24.1% | -1.9% | 22.0 | -2.2% | 20.3*
O=C(Oc1ccccc1)N1CCC[C@@]2(CCN(c3ccccc3)C2)C1 | x | 9.8% | 0.0% | x | x | x
COc1ccc(NC(=O)CC2C(=O)N(c3ccc(F)cc3)C(=O)N2Cc2ccco2)cc1 (centres undefined) | x | x | 1.0% | x | x | x
O=C(Nc1ccc(Br)cc1)c1cnc[nH]1 | -1.8% | 2.0% | 6.2% | 64.2* | 16.5% | 39.3*
COc1ccc2nc(SCC(=O)NC(C)(C)C)[nH]c2c1 | 0.8% | -0.6% | -13.9% | 55.7 | 12.9% | 8.4
OC(COc1ccc2ccccc2c1)CN1CCCC1 (centres undefined) | 0.8% | u | 2.9% | 36.7 | 0.0% | 18.2*
CCn1c(SCc2cccc(C)c2)nnc1-c1ccccc1 | -0.1% | 0.6% | 5.7% | 13.9 | -8.3% | 7.5
CN(C)S(=O)(=O)c1ccc(NC(=O)/C=C/c2ccccc2Cl)cc1 | -0.7% | -7.6% | -20.0% | 2.4 | -17.1% | 1.1
Cn1nnnc1SCc1nnc(-c2ccc(F)cc2)o1 | 5.2% | 5.1% | 6.2% | 38.9* | -11.7% | 21.9*
C[C@H](c1ccccc1)N1C(=O)[C@H]2[C@@H]3[C@H](O)[C@H](O)CC(=O)[C@H]3CC[C@H]2C1=O | x | 1.2%[12.9 µM] | x | x | x | x
C/C(=C\CNc1ncnc2nc[nH]c12)CO | x | 4.2% | 9.2% | x | 0.9% | x
COc1cccc(CNC(=O)c2ccc(-c3nc(CS(=O)c4ccccc4)c(C)o3)cc2)c1 (centres undefined) | x | x | -8.0% | x | x | x
CCOC(=O)c1cn[nH]c1NC(=S)Nc1ccc(OC)cc1 | -4.4% | u | -14.2% | 1.4 | 19.3% | 17.2
CC(C)Oc1ccccc1/C=N/NC(=O)c1ccc(F)cc1 | 5.4% | -2.3% | -2.9% | 20.4* | 2.0% | 27.3*
CS(=O)(=O)N1CCC2(CC1)CN(c1ncccn1)C2 | x | -3.8% | -7.7% | x | x | x
O=C(CSc1nc2ccccc2nc1Cc1ccccc1F)Nc1cccc(C(F)(F)F)c1 | x | x | -11.9% | x | x | x
NCCC(O)C(=O)NC1C[C@@H](N)[C@H](O[C@@H]2OC(CN)C(O)C(O)C2O)C(O)[C@H]1O[C@H]1OC(CO)C(O)C(N)C1O (some centres undefined) | x | 12.3% | x | x | x | x
O=C(CSc1nc2ccccc2[nH]1)c1ccco1 | -13.2% | u | -5.2% | 105.5* | 9.5% | 28.5*
O=C(NN1C(=O)c2ccccc2NC1c1ccccn1)c1ccccc1 (centres undefined) | 2.0% | -2.9% | -1.9% | 24.1* | 1.5% | 12.6*
CN(C)c1ccc(NC(=O)c2ccc3nc[nH]c3c2)cc1 | 0.1% | 4.5% | -13.9% | 137.6* | 2.0% | 51.4*
O=[N+]([O-])c1ccc(N2CCCCC2)cc1 | -3.8% | 0.5% | -11.5% | 45.1 | -18.9% | 26.8*
Cc1cc(C)n2c(nc3ccccc32)c1C(=O)NCc1ccccc1 | 5.2% | 10.6% | -1.6% | 19.1 | 1.6% | -3.1

Screens from PubChem BioAssay.
